An excerpt weighted towards active compounds, which were near 3.5% of everything screened.
Bead autofluor = counter-screen for toxin protease inhibitors: compound fluorescence | compound autofluorescence counterscreen, microsphere flow cytometry; hits give high values | fluorescence intensity (no concentration beside the values) | actives 3.1% (n = 360,000) | AID 624483; in the data active = fluorescence intensity above about 16000; inconclusive = no clear call, values can overlap the other calls
BoNT-A LC inh2 = BoNT/A light chain protease inhibitors, primary screen, biochemical, flow cytometry, MLPCN library; multiplex microsphere protease substrate cleavage; inhibition, % at 10 µM; Botulinum neurotoxin type A light chain protease (Clostridium botulinum A str. ATCC 3502); actives 0.17% (n = 360,000); AID 588499, 2011; also: plate controls were buffer without enzyme for full effect and enzyme alone for no effect
Anthrax LF inh2 = Bacillus anthracis LF protease inhibitors, primary screen, biochemical, multiplex microsphere, MLPCN library; AID 588501, 2011; multiplex microsphere protease cleavage assay; actives 0.12% (n = 360,000); inhibition, % at 10 µM; also: plate controls were buffer without enzyme for full effect and enzyme alone for no effect
Target sequence (P15917 whole entry, looked up): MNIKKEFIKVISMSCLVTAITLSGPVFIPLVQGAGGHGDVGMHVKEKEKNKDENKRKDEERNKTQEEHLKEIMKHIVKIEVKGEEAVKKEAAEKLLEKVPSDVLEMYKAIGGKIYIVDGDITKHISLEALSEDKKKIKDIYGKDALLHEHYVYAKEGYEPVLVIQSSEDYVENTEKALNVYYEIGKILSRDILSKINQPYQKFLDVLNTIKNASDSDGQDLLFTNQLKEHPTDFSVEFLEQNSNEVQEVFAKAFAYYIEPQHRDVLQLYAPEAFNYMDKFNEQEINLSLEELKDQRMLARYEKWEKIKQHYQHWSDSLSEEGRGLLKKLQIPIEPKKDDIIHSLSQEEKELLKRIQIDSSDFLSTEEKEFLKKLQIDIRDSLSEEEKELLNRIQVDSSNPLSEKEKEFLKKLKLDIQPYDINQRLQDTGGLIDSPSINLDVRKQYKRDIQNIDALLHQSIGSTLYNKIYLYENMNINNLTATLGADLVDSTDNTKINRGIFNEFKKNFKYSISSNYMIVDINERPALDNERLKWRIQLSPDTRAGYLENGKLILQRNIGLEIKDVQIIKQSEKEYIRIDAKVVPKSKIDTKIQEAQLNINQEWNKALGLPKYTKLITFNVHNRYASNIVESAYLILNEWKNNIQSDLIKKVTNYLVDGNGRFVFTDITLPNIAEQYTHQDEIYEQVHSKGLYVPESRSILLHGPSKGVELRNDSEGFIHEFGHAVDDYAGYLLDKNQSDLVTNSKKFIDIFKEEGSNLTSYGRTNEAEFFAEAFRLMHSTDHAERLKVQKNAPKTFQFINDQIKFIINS
BoNT-F LC inh = BoNT/F light chain protease inhibitors, primary screen, biochemical, flow cytometry, MLPCN library | actives 0.22% (n = 360,000) | AID 588497, 2011 | inhibition, % at 10 µM | Multiplex microsphere protease cleavage assay; in the data active = inhibition above about 35%, passing the limit was not always enough; inconclusive = no clear call, values can overlap the other calls; also: plate controls were buffer without enzyme for full effect and enzyme alone for no effect
SARS 3CLpro inh = SARS-CoV 3CLpro protease inhibitors, primary screen, biochemical, quenched FRET; inhibition, % at 6 µM; recombinant SARS-CoV 3CLpro, quenched FRET peptide cleavage; Replicase polyprotein 1ab (Severe acute respiratory syndrome coronavirus), P0C6X7; AID 1706, 2009; actives 0.14% (n = 290,000); in the data active = inhibition above about 12%
Numbers without * were called inactive. Rule as the data show it, unless noted: active = inhibition above about 30%; inconclusive = no clear call, values can overlap the other calls; inactive = below that.

What do the screens show for `CCc1ccccc1S(=O)(=O)Cc1ccc(C(=O)N2CCN(c3ccccc3OC)CC2)o1`?
Bead autofluor: 5063; BoNT-A LC inh2: -0.2; Anthrax LF inh2: 6.3; BoNT-F LC inh: 4.1; SARS 3CLpro inh: 1.7

Results for CCOC(=O)c1c(C)c(C(=O)OCC)n(C)c1C ?
Bead autofluor: 3832; BoNT-A LC inh2: 2.1; Anthrax LF inh2: -4.6; BoNT-F LC inh: 11.1; SARS 3CLpro inh: 0.9

Results for Cc1c(OC(=O)c2ccc([N+](=O)[O-])cc2)c2c(c[n+]1C)COC(C)(C)OC2 ?
Bead autofluor: 2477; BoNT-A LC inh2: -0.2; Anthrax LF inh2: 1.5; BoNT-F LC inh: -9.3; SARS 3CLpro inh: 0.0

How did CCN(CC)CCOc1cc2c(nn1)Oc1ccccc1N2C do in these assays?
Bead autofluor: 6685; BoNT-A LC inh2: 1.5; Anthrax LF inh2: -1.9; BoNT-F LC inh: -0.1; SARS 3CLpro inh: -3.5

Results for CCOC(=O)Cn1c(-c2cccnc2Cl)nc2cc(Cl)c(Cl)cc21 ?
Bead autofluor: 20399*; BoNT-A LC inh2: inconclusive; Anthrax LF inh2: 2.2; BoNT-F LC inh: -1.5; SARS 3CLpro inh: 1.0

Results for COc1ccc(NS(=O)(=O)c2cc(-c3nnnn3C)ccc2OC)cc1 ?
Bead autofluor: 18825*; BoNT-A LC inh2: 6.5; Anthrax LF inh2: -14.5; BoNT-F LC inh: 9.6; SARS 3CLpro inh: -3.2

What do the screens show for `COC(=O)c1ccc(CS(=O)(=O)c2ccc(C)cc2)cc1`?
Bead autofluor: 21233*; BoNT-A LC inh2: inconclusive; Anthrax LF inh2: -3.5; BoNT-F LC inh: 5.2; SARS 3CLpro inh: 2.1

What do the screens show for `CC(=NCc1cccnc1)c1c(O)n(-c2ccccc2C)c(=O)[nH]c1=O`?
Bead autofluor: 20266*; BoNT-A LC inh2: -1.9; Anthrax LF inh2: 2.5; BoNT-F LC inh: -5.4; SARS 3CLpro inh: 6.1

Results for COc1ccc(OC)c(NC(=O)Cc2coc3cc(C)cc(C)c23)c1 ?
Bead autofluor: 22476*; BoNT-A LC inh2: inconclusive; Anthrax LF inh2: -4.0; BoNT-F LC inh: -0.6; SARS 3CLpro inh: -1.0

How did COc1ccc(-n2c(SCC(=O)Nc3ccccc3OC)nc(O)c(Cc3ccccc3)c2=O)cc1 do in these assays?
Bead autofluor: 4423; BoNT-A LC inh2: -0.5; Anthrax LF inh2: 0.3; BoNT-F LC inh: 2.6; SARS 3CLpro inh: 6.2

Results for Cc1ccc(C2C(=O)NC(=O)NC2=O)cc1 ?
Bead autofluor: 2834; BoNT-A LC inh2: -1.5; Anthrax LF inh2: -3.3; BoNT-F LC inh: 11.6

Results for CCCCN1C(=O)C(NC(=O)c2cccnc2)(C(F)(F)F)C2=C1CC(C)(C)CC2=O (configuration not stated) ?
Bead autofluor: 23010*; BoNT-A LC inh2: 1.6; Anthrax LF inh2: -2.3; BoNT-F LC inh: 3.0; SARS 3CLpro inh: -0.4

How did CC1(C)CC(=O)C(Sc2nnc(-c3ccc(NS(C)(=O)=O)cc3)n2Cc2ccco2)C(=O)C1 do in these assays?
Bead autofluor: 10546; BoNT-A LC inh2: 0.1; Anthrax LF inh2: 0.2; BoNT-F LC inh: -11.1; SARS 3CLpro inh: 4.7

What do the screens show for `COCCn1c(C)cc2c(c1=O)C(c1ccccc1F)C(C#N)=C(N)O2` (configuration not stated)?
Bead autofluor: 20039*; BoNT-A LC inh2: 1.0; Anthrax LF inh2: 0.4; BoNT-F LC inh: -0.2; SARS 3CLpro inh: 3.1

How did CSCC(=O)N1CCC(CCC(=O)NC2CC2)CC1 do in these assays?
Bead autofluor: 5513; BoNT-A LC inh2: 1.4; Anthrax LF inh2: 1.9; BoNT-F LC inh: -1.2; SARS 3CLpro inh: -0.7

Results for CCOC(=O)c1c(C)c(C(=O)NCCOC)c(C)n1CC ?
Bead autofluor: 23521*; BoNT-A LC inh2: 0.9; Anthrax LF inh2: -1.6; BoNT-F LC inh: -1.3; SARS 3CLpro inh: -0.6

What do the screens show for `O=C(NC12CCC(O)C(SC1)/C2=N/O)c1ccccc1` (configuration not stated)?
Bead autofluor: 19906*; BoNT-A LC inh2: 4.3; Anthrax LF inh2: -10.9; BoNT-F LC inh: 7.4; SARS 3CLpro inh: -2.7

How did CCNC(=O)CP(=O)(c1ccccc1)c1ccccc1 do in these assays?
Bead autofluor: 3739; BoNT-A LC inh2: -0.9; Anthrax LF inh2: -0.7; BoNT-F LC inh: -7.7; SARS 3CLpro inh: 4.5

How did COc1ccc(C(CNC(=O)c2cccc(S(=O)(=O)Nc3ccccc3OC)c2)N2CCCCC2)cc1 (configuration not stated) do in these assays?
Bead autofluor: 7054; BoNT-A LC inh2: -3.4; Anthrax LF inh2: -3.4; BoNT-F LC inh: 4.9

Results for CCc1ccc(CCC(=O)Nc2nnc(C)s2)o1 ?
Bead autofluor: 20941*; BoNT-A LC inh2: inconclusive; Anthrax LF inh2: 0.2; BoNT-F LC inh: -1.6; SARS 3CLpro inh: -7.3

What do the screens show for `NC(=O)c1oc2ccc(Cl)cc2c1N`?
Bead autofluor: 8221; BoNT-A LC inh2: -11.3; Anthrax LF inh2: -5.3; BoNT-F LC inh: -153.5; SARS 3CLpro inh: 1.8

Results for CC(/C=C/c1ccc2c(c1)OCO2)=N/NC(=O)CNc1ccc(C)cc1 ?
Bead autofluor: 8297; BoNT-A LC inh2: -1.1; Anthrax LF inh2: -3.8; BoNT-F LC inh: -6.2; SARS 3CLpro inh: 4.7

What do the screens show for `O=C(Nc1nc2c(s1)CCCC2)C1CCCN1C(=O)c1cccs1` (configuration not stated)?
Bead autofluor: 16410*; BoNT-A LC inh2: 0.1; Anthrax LF inh2: 0.5; BoNT-F LC inh: -0.6; SARS 3CLpro inh: -2.3

Results for Cc1ccc(CNC(=O)c2ccc(C#CC(C)(C)O)s2)cc1 ?
Bead autofluor: 22677*; BoNT-A LC inh2: inconclusive; Anthrax LF inh2: -1.5; BoNT-F LC inh: -6.0; SARS 3CLpro inh: 1.2

How did Cc1ccc(C)c(N(C(=O)c2nsc(Cl)c2Cl)C(C(=O)NC2CCCC2)c2ccc(O)cc2)c1 (configuration not stated) do in these assays?
Bead autofluor: 2565; BoNT-A LC inh2: 0.0; Anthrax LF inh2: -0.2; BoNT-F LC inh: -2.0; SARS 3CLpro inh: 3.4

How did COc1ccc(C(=O)Nc2cccc(C(C)=O)c2)cc1OC do in these assays?
Bead autofluor: 7850; BoNT-A LC inh2: 4.0; Anthrax LF inh2: 1.3; BoNT-F LC inh: 17.5; SARS 3CLpro inh: -4.3

What do the screens show for `CCC(=O)Nc1cc(-c2nn(C)c(=O)c3ccccc23)ccc1OC`?
Bead autofluor: 21426*; BoNT-A LC inh2: 2.7; Anthrax LF inh2: 0.2; BoNT-F LC inh: 2.8; SARS 3CLpro inh: 0.6

How did COCCN(C(=O)CC(C)(C)C)c1nnc(-c2cccnc2)s1 do in these assays?
Bead autofluor: 2496; BoNT-A LC inh2: -0.6; Anthrax LF inh2: -12.2; BoNT-F LC inh: -2.6; SARS 3CLpro inh: -1.7

How did COc1ccc(Cn2c(=S)[nH]c3cc(OC)c(OC)cc3c2=O)cc1 do in these assays?
Bead autofluor: 3250; BoNT-A LC inh2: -0.2; Anthrax LF inh2: -1.9; BoNT-F LC inh: 2.7; SARS 3CLpro inh: -0.7

Results for CCCCC(=O)Nc1nn(CC(C)C)c2nc3ccccc3cc12 ?
Bead autofluor: 21680*; BoNT-A LC inh2: inconclusive; Anthrax LF inh2: -6.3; BoNT-F LC inh: -1.9; SARS 3CLpro inh: 3.1

How did CC1(c2ccc(Cl)cc2)NC(=O)N(CC(=O)Nc2ccc3c(c2)OCO3)C1=O (configuration not stated) do in these assays?
Bead autofluor: 3762; BoNT-A LC inh2: 0.0; Anthrax LF inh2: 1.2; BoNT-F LC inh: -3.2

How did CCCCn1cnc2c(c(CC#N)nn2-c2ccccc2)c1=N do in these assays?
Bead autofluor: 3974; BoNT-A LC inh2: 0.0; Anthrax LF inh2: -6.4; BoNT-F LC inh: -0.1
